High-throughput results from PubChem.
Compounds with a hit are over-represented: about 6.8% of the library has one in this group of screens.
Cy5 interf NS3h: enhances or quenches Cy5 fluorescence in NS3h assay. Cy5-dT15 DNA with NS3h, fluorescence interference; actives lie on both sides; signal over control mean, under 1 quenches. fluorescence interference ratio at 100 µM. hit rate 6% among 16,000;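 active = compound fluorescence over control fluorescence at most 0.8, a quencher, or at least a set upper limit, an enhancer; inactive = ratio between 0.8 and the set upper limit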
HCV NS3h FP: blocks HCV NS3 helicase binding to DNA; NS3h Cy5-dT15 DNA binding, fluorescence polarization; inhibition, % at 100 µM; hit rate 1.6% among 16,000; AID 687043;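 active = inhibition above the average over every tested compound plus 3 SD, cut at about 40% in these data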
HCV NS3h conf: confirmation of hepatitis C virus NS3 helicase inhibitors | shares compounds with HCV NS3h FP | NS3h binding to Cy5-dT15 DNA, fluorescence polarization | inhibition, % at 100 µM | hit rate 20% among 240 | AID 720485;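 active = percent inhibition of 50% or more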
SSB-DNA FP CB: disrupts E. coli SSB binding to DNA in counter-screen. AID 720486. E. coli SSB binding Cy5-dT15, fluorescence polarization. inhibition, % at 100 µM. hit rate 40% among 240. shares compounds with HCV NS3h FP;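 active = inhibition of at least 50%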;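 also: displacers lower Cy5 polarization so higher inhibition means more SSB displaced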
Target sequence (P0AGE0 whole entry, looked up): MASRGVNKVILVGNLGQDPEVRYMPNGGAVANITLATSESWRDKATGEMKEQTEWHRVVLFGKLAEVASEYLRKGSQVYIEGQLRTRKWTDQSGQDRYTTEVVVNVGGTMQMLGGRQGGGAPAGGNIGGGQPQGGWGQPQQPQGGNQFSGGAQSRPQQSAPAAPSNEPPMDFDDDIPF
Cy5 SSB interf: counter-screen for HCV NS3 helicase inhibitors: fluorescence interference; hit rate 8% among 240; Cy5-dT15/E. coli SSB fluorescence interference; actives lie on both sides; fluorescence interference ratio at 100 µM; AID 720487; shares compounds with HCV NS3h FP;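 active = fluorescence interference ratio at or above 1.2, signal boosting, or at or below 0.8, signal quenching; inactive = ratio between 0.8 and 1.2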;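 also: ratio of compound well signal to mean negative control signal so 1 means no effect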
Cy5 interf conf: Cy5 fluorescence interference, confirmation counter-screen. hit rate 44% among 240. Cy5-dT15 DNA/NS3h fluorescence interference counterscreen. fluorescence interference ratio at 100 µM, hits read low. shares compounds with HCV NS3h FP;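 active = fluorescence interference ratio at or below 0.8 quencher or at or above a set limitenhancer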;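 also: ratio of compound fluorescence to mean of negative controls so 1 means no interference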
Starred values were filed as active, the others as inactive; . = no result shown.

SMILES	Cy5 interf NS3h	HCV NS3h FP	HCV NS3h conf	SSB-DNA FP CB	Cy5 SSB interf	Cy5 interf conf
O=C1NC(=S)S/C1=C/c1ccc(OCc2ccc(Cl)cc2)cc1	0.97	19	.	.	.	.
Cc1ccc(N2C(=O)CC(NCc3cccc(Cl)c3)C2=O)cc1 (configuration not stated)	1.1	0	.	.	.	.
Cc1ccc(-c2nc(-c3cccc([N+](=O)[O-])c3)no2)cc1	1.1	-8	.	.	.	.
Cc1cc2nc(-c3cc(NC(=O)/C=C/c4cccc([N+](=O)[O-])c4)ccc3O)oc2cc1C	1.1	10	.	.	.	.
CN1C(=O)C(=Cc2ccc(OCc3cccc(C(=O)O)c3)cc2)C(=O)N(C)C1=O	1	6	.	.	.	.
O=C1C(=Cc2ccccc2Br)C(=O)c2ccccc21	0.91	74*	51*	11	0.98	0.97
Cc1ccc(-c2cc(NC(=O)c3ccc(Cl)cc3Cl)n[nH]2)cc1	0.82	-3	.	.	.	.
CCOc1ccc2nc(NC(=O)c3ccc(Cl)cc3)sc2c1	1.1	3	.	.	.	.
COc1ccccc1NC(=O)CSc1nsc(SCC(=O)Nc2ccccc2OC)n1	0.9	1	.	.	.	.
CN(C)Cc1c(O)c[n+]([O-])c2ccccc12	1	4	.	.	.	.
Cc1cc(C)cc(N2C(=O)NC(=O)/C(=C\c3ccc(O)c(Br)c3)C2=O)c1	0.99	38	9	24	0.96	0.75*
CN1C(=O)C(=Cc2c(Cl)cccc2Cl)C(=O)N(C)C1=O	0.99	42*	31	16	0.97	0.9
O=C1NC(=S)NC(=O)C1=Cc1ccc(OCc2ccccc2Cl)cc1	0.89	48*	1	61*	0.92	0.75*
O=C1NC(=O)c2ccc3c4c(ccc1c24)CC3	0.96	6	.	.	.	.
COc1cc(C=C2C(=O)NC(=O)NC2=O)cc(Cl)c1OCCOc1ccccc1C	0.9	23	.	.	.	.
COC(=O)c1cccc(N2C(=O)C=CC2=O)c1	0.95	46*	36	-2	0.98	0.73*
COc1ccc(S(=O)(=O)N(CC(=O)Nc2ccc(C)c(C)c2)c2ccc(C)cc2)cc1OC	1	8	.	.	.	.
O=C(N/C(=C/c1cccs1)c1nc2ccccc2[nH]1)c1ccccc1	1	23	20	36	0.96	0.77*
O=C(/C=C/c1c[nH]c2ccccc12)c1ccc([N+](=O)[O-])cc1	0.99	43*	28	15	0.95	0.99
Cc1ccc(/C=C2/SC(=O)N(c3ccccc3)C2=O)cc1	0.97	18	.	.	.	.
Cc1ccc(C(=O)O/N=C(/N)c2ccccn2)cc1[N+](=O)[O-]	1	7	.	.	.	.
COC(=O)c1ccc(Oc2ccc(OC(C)=O)cc2)cc1	1.1	5	.	.	.	.
O=C(NCCCN1CCOCC1)/C(=C/c1ccc(-c2cccc([N+](=O)[O-])c2)o1)NC(=O)c1ccccc1	0.87	5	.	.	.	.
Brc1ccc(/C=N\n2c(-c3ccccc3)nnc2-c2ccccc2)cc1	1	18	.	.	.	.
Cc1cc(C)cc(N2C(=O)NC(=O)/C(=C\c3cc(Br)c(O)c([N+](=O)[O-])c3)C2=O)c1	0.99	36	28	53*	0.95	0.99
SMILES	Cy5 interf NS3h	HCV NS3h FP	HCV NS3h conf	SSB-DNA FP CB	Cy5 SSB interf	Cy5 interf conf
O=C(c1cccc(C#Cc2ccccc2)c1)N1CCN(C/C=C/c2ccccc2)CC1	0.97	17	.	.	.	.
COc1ccc(C(=O)Nc2ccc(C)cc2C)cc1OC	1	6	.	.	.	.
O=C1NC(=O)C(=Cc2cc(Br)ccc2OCc2cccc3ccccc23)C(=O)N1	0.86	48*	26	72*	0.87	0.91
O=C1NC(=O)N(c2ccccc2)C(=O)/C1=C\c1ccc(-c2cccc(C(=O)O)c2)o1	0.98	51*	38	53*	0.92	0.92
CCCOc1cccc(-c2nnc(NC(=O)Nc3cccc(Cl)c3)s2)c1	1	1	.	.	.	.
CCOc1ccc2nc(SCC(=O)Nc3ccc(OC)cc3OC)sc2c1	0.94	7	.	.	.	.
N#CC(C#N)=Cc1ccc(-c2ccc(Cl)c(C(=O)O)c2)o1	1.1	43*	23	41	0.97	0.79*
COc1ccc(OC(C)C(=O)Nc2ccc(OC)cc2OC)cc1 (configuration not stated)	0.92	2	.	.	.	.
O=C(O)c1nn2c(C(F)(F)F)c3c(nc2c1Cl)-c1ccccc1CC3	1.2	29	.	.	.	.
COc1cc(/C=C2/SC(=S)NC2=O)ccc1OCc1ccc(I)cc1	1.1	14	.	.	.	.
CN1C(=O)/C(=C/c2ccccc2F)SC1=S	0.97	10	.	.	.	.
CCN(CC)c1ccc(NC(=O)c2ccc3c(c2)OCCO3)cc1	0.93	10	.	.	.	.
CC(C)N=C1NS(=O)(=O)c2cc([N+](=O)[O-])ccc21	1	-4	.	.	.	.
O=C1C(=O)N(c2nc3ccccc3s2)C(c2ccccc2Cl)C1=C(O)c1ccccc1 (configuration not stated)	1	39	-4	-2	1	0.76*
Cc1nc(NC(=O)c2ccccc2)sc1-c1csc(Nc2cccc(C(=O)O)c2)n1	0.8*	37	-1	22	0.93	0.73*
O=C1NC(=S)N/C1=C/c1ccc(OCc2cccc(C(=O)O)c2)cc1	1.1	62*	20	28	0.99	0.77*
COc1cc(-c2cc(C(F)(F)F)n3ncc(C(=O)Nc4cccc5ccccc45)c3n2)cc(OC)c1OC	1.1	-1	.	.	.	.
Cc1ccc(N=C2NC(=O)/C(=C/c3ccc(O)cc3)S2)cc1C	0.94	-4	.	.	.	.
N/C(=N/OC(=O)c1ccc(I)cc1)c1ccccn1	0.98	4	.	.	.	.
COc1cccc2c(Cl)cc(C)nc12	1.1	3	.	.	.	.
COC(=O)C1=C(C)NC2=C(C(=O)c3ccccc32)C1c1cc2c(cc1Cl)OCO2 (configuration not stated)	0.98	-3	.	.	.	.
O=P(CO)(c1ccccc1)c1ccccc1	0.97	1	.	.	.	.
Cc1ccc(C2C(=C(O)c3ccc(Cl)cc3)C(=O)C(=O)N2c2nccs2)cc1 (configuration not stated)	1	13	.	.	.	.
O=c1c2c(nc3cc(-c4cccs4)[nH]n13)CCS2	1.1	60*	-2	25	1	0.81
COc1cc(NC(=O)c2ccc(C(C)(C)C)cc2)ccc1NC(=O)c1cc2ccccc2o1	1.1	8	.	.	.	.
Cc1ccc(N2C(=O)c3ccccc3NC2c2cccc(F)c2)cc1 (configuration not stated)	1.1	30	10	8	0.97	0.72*
O=C(CCCOc1ccc(Cl)cc1Cl)Nc1ncn[nH]1	0.97	1	.	.	.	.
Cc1ccc(C)n1/N=C1/NC(=O)CS1	0.97	90*	77*	107*	0.93	0.97
COc1c(Cl)cc(C(=O)Nc2ccc3oc(-c4ccccc4)nc3c2)cc1Cl	1.1	-37	.	.	.	.
